In the library only some 8.7% were active in any assay of this set; here they are far more common.
JMJD2A Tudor inh: JMJD2A Tudor domain (human) inhibition. 4.4% of 390,000 active. AlphaScreen JMJD2A-Tudor / H3K4me3 peptide binding. Potency, µM (top dose mostly 114 µM), for the others: at the top dose activity change, negative = inhibition, actives largely listed as inhibitors; note: % is set by controls: 0 for no effect and ±100 for the full control effect; nearly all actives have a fitted effect of over 50% in size
HP1b chromo inh: inhibitors of HP1-beta chromodomain binding to methylated histone tails. AlphaScreen HP1-beta / biotin-H3K9me3 peptide binding. 0.56% of 390,000 active. AID 540317. P83916. Potency, µM (series often up to 114 µM), inactives show at the highest dose activity change, negative = inhibition, actives largely listed as inhibitors; note: nearly all actives have a fitted effect of over 70% in size
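HP1-beta protein (50 nM final) preincubated 30 min at room temperature with biotinylated H3(1-18)K9me3 peptide (50 nM) in PBS pH 7.4, 0.01% Tween-20, then compound added for 30 min. AlphaScreen streptavidin donor/nickel chelate acceptor beads (10 ug/mL final), 30 min dark, luminescence read.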
BAZ2B inh: blocks human BAZ2B | AlphaScreen BAZ2B-H3K14Ac peptide displacement | Potency, µM (highest dose often 114 µM), without a hit: top-dose activity change, negative = inhibition, actives largely listed as inhibitors | 4.4% of 360,000 active | AID 504333; note: % is set by controls: 0 for no effect and ±100 for the full control effect; nearly all actives have a fitted effect of over 60% in size
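Compounds, titrated to a top concentration of 110 uM, were incubated 30 min at room temperature with preformed BAZ2B/acetyl-K14 H3 peptide complex (50 nM each). Proximity signal was measured by AlphaScreen after 20 min with beads.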
G9a inh: G9a (human) methyltransferase inhibition. G9a H3K9 monomethylation, AlphaScreen, 2 h. Q96KQ7. AID 504332. 8.8% of 350,000 active. Potency, µM (doses to about 102 µM), for inactives: at the highest dose activity, negative = inhibition, actives largely listed as inhibitors; note: % is set by controls: 0 for no effect and ±100 for the full control effect; nearly all actives have a fitted effect of over 75% in size
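G9a (20 nM) was preincubated 15 min with compound, then reacted 2 h at room temperature with 500 nM biotin-H3K9 peptide and 20 µM SAM. Monomethyl-H3K9 detected by AlphaScreen using anti-H3K9me1 antibody.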
Sfp PPTase inh: blocks B. subtilis Sfp PPTase activity; Biochemical Sfp PPTase activity, qHTS; Potency, µM, without a hit: largest response in the series, negative = inhibition, actives largely listed as inhibitors; 3.5% of 310,000 active;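 note: the enzyme is Sfp with the accession as filed and its product quenches rhodamine fluorescence; 0% = enzyme reaction without inhibitor and -100% = no enzyme wells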
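Compounds were incubated with enzyme (final 15 nM) for 15 min at room temperature before substrate addition started the reaction. Fluorescence at 525 nm excitation, 598 nm emission was recorded immediately and after 30 minutes.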
12-LOX inh: blocks human arachidonate 12S-lipoxygenase | purified 12hLO, xylenol orange hydroperoxide absorbance | AID 1671190 | P18054 | Potency, µM (highest dose often 108 µM), inactives show top-dose activity change, negative = inhibition, usual class: inhibitors | 1.1% of 580,000 active; note: % is set by controls: 0 for no effect and ±100 for the full control effect
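Purified human 12hLO at 150 nM in 25 mM Hepes, 0.01% Triton X-100, pH 7.0, preincubated 15 min at room temperature with compound. Reaction started with 40 uM arachidonic acid, 30 min at room temperature. Hydroperoxide measured by Fe-xylenol orange, 573/405 nm absorbance ratio.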
* marks the source's active call; other numbers are inactive results; u = inconclusive; x = no result given; [ ] = another dose, or the depositor's remark. Calls come from the whole dose curve; as a rule, active = well fitted curve in the direction sought with a large enough effect; inconclusive = small, poorly fitted or top-dose-only effect, or another doubt; inactive = no such curve, though single readings can be large; an effect the other way counts as inactive or inconclusive. Potency is the fitted concentration of half-maximal effect.

SMILES	JMJD2A Tudor inh	HP1b chromo inh	BAZ2B inh	G9a inh	Sfp PPTase inh	12-LOX inh
CCOC(=O)c1cc(S(=O)(=O)N2CCN(c3cc(Cl)ccc3C)CC2)[nH]n1	u	16.3%[57 µM]	u	12.6µM*	x	u
COc1ccc(N2CCN(C(=O)C3CC(O)CN3S(=O)(=O)c3ccc([N+](=O)[O-])cc3)CC2)cc1 (configuration not stated)	-10.3%[57.1 µM]	25.4%	-11.0%	44.7µM*	3.8%	u
COCCNC(=O)/C=C/c1ccc(C(C)(C)C)cc1	x	x	x	x	x	-25.0%
CN1C(=S)N(c2ccccc2)C(=O)/C1=C/c1ccco1	-27.8%	6.1%	-33.7%	10µM*	-44.4%	u
CC(O)(c1ccc(F)c(F)c1)c1nc(-c2csc3ccccc23)cs1 (configuration not stated)	x	x	x	x	x	44.7µM*
Nc1nonc1-c1nc2ccccc2n1CC(=O)NC1CCCC1	4.6%	22.4%	-5.9%	0.1%	-6.8%	15.8%
Nc1c(C(=O)c2cccs2)oc2ccccc12	-18.7%	21.7%	10.8%	27.5%	-7.9%	0.0%
N#Cc1ccc(N2CCN(C(=O)CNC(N)=O)CC2=O)cc1	x	x	x	x	x	7.7%
O=C1CCN(C(=O)CSc2ccc(Cl)cc2)N1	u	18.2%	50.1µM*	14.1µM*	u	-18.7%
Cc1ccc(NC2CCCN(C(=O)c3ccc4nccnc4c3)C2)cc1C (configuration not stated)	-16.0%	11.2%	-22.1%	-4.1%	17.1%	7.9%
CC(C)NC(=O)NCc1nnc2n1C(C(=O)N1CCOCC1)CC2 (configuration not stated)	x	x	x	x	x	2.2%[6.33 µM]
Cc1cc(C)c(C)c(S(=O)(=O)N2CCN(C(=S)NCC3CCCO3)CC2)c1C (configuration not stated)	-23.9%	16.6%	x	5.3%	4.1%	-17.5%
O=C(Oc1cccc(C(=S)N2CCCCC2)c1)c1ccccc1	-6.5%	18.5%	-24.3%	u	-22.3%	0.0%
O=C1NN(c2ccc(F)c(Cl)c2)C(=O)/C1=C\c1cccc(OC(=O)c2cccs2)c1	79.4µM*	u	u	20µM*	-6.0%	-32.3%
COc1ccc(CCNc2ncnc3c2CN(c2ccccc2C)C(=O)CN3C)cc1	x	x	x	x	x	2.0%
CCOC(=O)c1c(C)n(C)c2ccc(OCC(O)CNC(CC)CO)cc12 (configuration not stated)	-17.4%	15.4%	-2.9%	u	-5.4%	0.0%
COc1cc(S(=O)(=O)NCc2ccccc2Cl)ccc1-n1cnnn1	7.0%	32.2%	u	12.6µM*	-8.5%	-9.1%
CCc1ccc(CN(C)CC(=O)Nc2ccccc2[N+](=O)[O-])cc1	u	-23.8%	u	79.4µM*	5.0%	-16.8%
c1ccc(-c2nc(CC3CCNC3)no2)cc1 (configuration not stated)	x	x	x	x	x	71.5%
CCOC(=O)c1c(NC(=O)c2cc(-c3cccc(Cl)c3)on2)sc(C)c1C	6.1%	9.0%	-0.7%	12.6µM*	x	6.4%
N#Cc1cccc(CSc2nnc(-c3c[nH]c4ccccc34)o2)c1	x	x	x	x	x	1.3%
Cc1cc(C)c(C)c(S(=O)(=O)N2CCCc3ccccc32)c1C	x	x	x	x	x	17.6%
CC(C)c1ccc(S(=O)(=O)N2CCN(CC(=O)c3ccc(O)c(O)c3)CC2)cc1	x	x	39.8µM*	8.91µM*	22.4µM*	u
N#Cc1cc2c(cc1C(=O)c1ccccc1)OCCO2	x	x	x	x	x	0.1%
O=C(NCc1cccnc1)Nc1ccc(Br)cc1	-4.8%	37.3%	-14.4%	17.4%	18.1%	38.7%
SMILES	JMJD2A Tudor inh	HP1b chromo inh	BAZ2B inh	G9a inh	Sfp PPTase inh	12-LOX inh
O=C(Nc1nn[nH]n1)c1cccc(Oc2ccccc2)c1	u	29.9%	11.9%	39.8µM*	-6.5%	27.6%
CCOC(=O)CCC(=O)Nc1cc(S(=O)(=O)N2CCOCC2)ccc1N1CCCCC1	-9.4%	40.1%	0.0%	24.9%[59 µM]	x	-4.8%
OCc1ccc(CN2C[C@H](O)C[C@H]2c2nc(-c3cccnc3)no2)o1	x	x	x	x	x	-4.1%[176 µM]
Cc1cccc(-c2c3c(=O)n(C)c(=O)n(C)c3cn2CCO)c1	-15.6%	47.8%	7.9%	22.4µM*	-16.3%	u
Cc1ccc(S(=O)(=O)N2CCCCC2)cc1NCC(=O)N1CCN(C(=O)c2cccs2)CC1	x	x	x	x	x	-0.7%
OCCN1CCN(C(=S)NCCc2ccccc2)CC1	0.0%[11.4 µM]	27.2%	-2.5%	-1.2%[59 µM]	10.7%	0.0%
COc1cccc2c1C(=O)c1c(O)c3c(c(O)c1C2=O)C[C@](O)(C(C)=O)C[C@H]3O[C@@H]1C[C@@H](N)[C@@H](O)[C@@H](C)O1	u	-11.5%	44.7µM*	u	x	20.8%
CC1CN(S(=O)(=O)c2cccc(-c3csc(-c4ccccc4)n3)c2)CC(C)O1 (configuration not stated)	-1.2%	-4.7%	-0.4%	17.8µM*	-5.7%	320.6%
C=CCNc1nc(-c2sc(NC(C)=O)nc2C)cs1	-30.1%	2.3%	-32.8%	17.8µM*	-21.0%	u
Cc1ccc(C(=O)Nc2nc(-c3ccc([N+](=O)[O-])cc3)cs2)o1	-5.6%	29.3%	-33.9%	0.0%[59 µM]	-3.2%	-17.4%
Cc1cc(C)cc(NC(=O)CSc2ccc(-c3ccco3)nn2)c1	-22.7%	-1.7%	u	25.1µM*	22.4µM*	-14.9%
O=C1c2cccc3cccc(c23)C(=O)N1c1ccc(O)cc1	-25.1%	23.7%	79.4µM*	-13.7%	50.1µM*	-8.0%
Cc1cccc(NC(=O)CNC(=O)c2ccc3nc[nH]c3c2)c1C	-27.0%	-6.4%	50.1µM*	u	x	2.3%
Cc1ccc(O)c(C(=O)c2cnn(-c3ccccc3)c2)c1	15.8µM*	-6.1%	-6.1%	-3.3%[2.33 µM]	-15.8%	u
CN1C(=O)N(CC(=O)N2CCN(S(=O)(=O)Cc3ccccc3)CC2)C(=O)C12CCCCC2	-15.1%	15.0%	9.2%	56.2µM*	x	1.9%
CC(/C=C/c1ccco1)=N/NC(=O)c1ccccc1Cl	-33.0%	25.9%	-7.7%	u	35.5µM*	8.5%
COc1cc(/C=N/n2c(-c3cc(C)[nH]n3)n[nH]c2=S)cc(OC)c1O	3.55µM*	u	u	5.01µM*	28.2µM*	u
CCOC(=O)c1ccc(N=c2scc(C)n2CC)cc1	39.8µM*	u	39.8µM*	22.4µM*	9.4%	u
COc1cccc2c1C(=N)c1c(O)c3c(c(O)c1C2=O)CC(O)(C(C)=O)CC3OC1CC(N)C(O)C(C)O1 (configuration not stated)	39.8µM*	u	x	x	x	x
O=C(Nc1ccc(C(F)(F)F)cc1)c1ccc2nc[nH]c2c1	-2.1%	33.5%	-7.2%	10.4%	-3.1%	-0.5%
Cc1nc2nc(C)c(NS(=O)(=O)c3ccc(F)cc3)c(=O)n2[nH]1	2.7%	34.0%	-11.3%	-1.3%[59 µM]	x	-20.9%
